Activity calls are given as the source filed them. How the source made its calls: active means hit-call score of the fitted dose curve at least 0.9, where 1 is the maximum; inactive means score below 0.9.
Assay: CCTE_Harrill_HTTr_Apoptosis_MCF7: CCTE's 6-hour Apoptosis Assessment for the High-Throughput Transcriptomics (HTTr) Platform, in MCF-7 cells cultured in DMEM + 10% fetal bovine serum, Harrill Lab (AID 2284011)
From the text: This is a cell-based assay that evaluates apoptosis using high content imaging to evaluate activation of caspase-3/7 using the CellEvent Caspase 3/7 Green detection reagent in 384-well format.One of seven assay components measured from the CCTE_Harrill_HTTr_Apoptosis assay. This was part of a full screening experiment. This is a cell-based assay that evaluates apoptosis in MCF-7 cells cultured in DMEM + 10% fetal bovine serum. High content imaging is used to evaluate activation of caspase-3/7 using the CellEvent Caspase 3/7 Green detection reagent. Measurements are taken at 6 hours after chemical dosing in 384-well format.The assay component endpoint CCTE_Harrill_HTTr_Apoptosis_MCF7 was analyzed with bidirectional fitting relation to DMSO as the negative control and baseline of activity. Using a type of viability reporter, gain-of-signal activity can be used to evaluate activation of caspase-3/7 using the CellEvent Caspase 3/7 Green detection reagent to understand changes in apoptosis. To generalize the intended target to other relatable targets, this assay endpoint is annotated to cell cycle, where the subfamily is apoptosis.
Chemicals were tested in MCF7 cells in an eight point dilution series with a six hour exposure duration.
With `Cc1ccc(N)cc1` the outcome was “inactive”. For `O=C(N[C@H](c1ccccc1)[C@@H]1CN2CCC1CC2)c1c(Cl)ccc(C(F)(F)F)c1Cl`, the outcome was “inactive”. With `CNC(=O)Oc1cccc2c1OC(C)(C)C2` the outcome was “inactive”. In the case of `c1ccc(N=Nc2ccccc2)cc1`, the outcome is reported as “inactive”. In the case of `Cc1ccc([N+](=O)[O-])cc1`, the outcome is reported as “inactive”. With `COC(=O)c1ccccc1N` the outcome was “inactive”. In the case of `CC(O)CCO` (stereo not given), the outcome is reported as “inactive”. For `[O-][Cl+]O`, the outcome was “inactive”. With `CCCCOC(=O)c1ccccc1C(=O)OCc1ccccc1` the outcome was “inactive”. In the case of `CC(C)(OOC(C)(C)c1ccccc1)c1ccccc1`, the outcome is reported as “inactive”. With `Clc1ccccc1Cl` the outcome was “inactive”. For `Clc1ccc(C(c2ccc(Cl)cc2)C(Cl)Cl)cc1`, the outcome was “inactive”. In the case of `Cn1cc(-c2ccccc2)c(=O)c(-c2cccc(C(F)(F)F)c2)c1`, the outcome is reported as “inactive”. With `c1ccc(NNc2ccccc2)cc1` the outcome was “inactive”. In the case of `CC(C)(C)C(O)(CCc1ccc(Cl)cc1)Cn1cncn1` (stereo not given), the outcome is reported as “inactive”. With `CCC[CH2][Sn]([Cl])([CH2]CCC)[CH2]CCC` the AC50 was 10.9 µM (active). For `C[C@]12C=CC3=C4CCC(=O)C=C4CC[C@H]3[C@@H]1CC[C@@H]2O`, the outcome was “inactive”. With `CCCCCOC(=O)c1ccccc1C(=O)OCCCCC` the outcome was “inactive”. In the case of `CCN(CC)CCO`, the outcome is reported as “inactive”. With `CC(C)(O)c1cnn2c(-c3ccc(F)c(-c4c(F)cccc4C#N)c3)cnc2n1` the outcome was “inactive”. For `CCCCCCCCOC(=O)c1ccc(C(=O)OCCCCCCCC)c(C(=O)OCCCCCCCC)c1`, the outcome was “inactive”. For `Nc1ccc(Cc2ccc(N)cc2)cc1`, the outcome was “inactive”. With `COc1cc(C=O)cc2c1[C@H](COC(N)=O)[C@]1(OC(C)=O)ON2C[C@H]2[C@@H]1N2C(C)=O` the outcome was “inactive”. In the case of `Cc1cc(N=Nc2ccccc2C)ccc1N`, the outcome is reported as “inactive”. With `O=C(Oc1ccc(Br)cc1)N1CCN2CCC1CC2` the outcome was “inactive”. With `CCCCCCCCn1sccc1=O` the AC50 was 45.9 µM (active). With `CCNS(=O)(=O)C(F)(F)C(F)(F)C(F)(F)C(F)(F)C(F)(F)C(F)(F)C(F)(F)C(F)(F)F` the outcome was “inactive”. With `Cc1ccc(N=C=O)cc1N=C=O` the outcome was “inactive”. With `Nc1ccc(Cl)cc1N` the outcome was “inactive”. With `CN(C)[C@@H]1C(=O)C(C(N)=O)=C(O)[C@@]2(O)C(=O)C3=C(O)c4c(O)cccc4[C@@](C)(O)[C@H]3C[C@@H]12` the outcome was “inactive”. In the case of `C1=Cc2cccc3cccc1c23`, the outcome is reported as “inactive”. With `Nc1ccc([N+](=O)[O-])cc1` the outcome was “inactive”. With `CCC12COCN1COC2` the outcome was “inactive”. With `O=[N+]([O-])C(Br)(CO)CO` the outcome was “inactive”. With `CN(C)c1ccc(C(=O)c2ccc(N(C)C)cc2)cc1` the outcome was “inactive”. With `CCOC(=O)[C@]1(c2ccccc2)Oc2ccccc2[C@@H]1N` the outcome was “inactive”. For `O=C(O)C1C2CCC(O2)C1C(=O)O` (stereo not given), the outcome was “inactive”. With `COC(=O)Nc1nc2ccccc2[nH]1` the outcome was “inactive”. In the case of `CC(C)N(Cc1ccccc1)C(=O)C(C)(C)C`, the outcome is reported as “inactive”. In the case of `[Cl-].[Cl-].[Hg+2]`, the outcome is reported as “inactive”.
